“And” between values parts separate entries of the source, which are not always exact repeats. Identical values can stand only once. Among all 340,000 compounds or so, about 120 (0.035%) were called active. Only a selection was taken, and actives are over-represented in it overall. Unmarked numbers belong to inactive results.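 How the source made its calls: active means mean replicate inhibition at least 50% and at least half of replicates individually reaching 50%; inconclusive means only one of the two criteria met; inactive means neither criterion met.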

The experiment is described as follows: blockers of twin-arginine translocation in E. coli – MC4100, TorA-mCherry reporter, fluorescence, single point, primary screen (AID 488895).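 Further: exported cargo escapes ClpAP degradation while cytoplasmic cargo is degraded and loses fluorescence; 0% = median of neutral control wells and 100% = median of NaSCN control wells.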 To be noted: E. coli MC4100 TorA-mCherry Tat export, at 10 µM, stronger effect = higher value.
The inhibition is the drop in the measured response relative to a control, in per cent. As for `CCOc1ccc(CCNC(=O)C2CCN(c3ccc(N4CCOCC4)nn3)CC2)cc1OCC`, the inhibition was -3.82%. On to `O=C(O)CCc1nc2cc(Cl)ccc2n(Cc2ccccc2)c1=O`, for which the inhibition is 3.23%. Consider `CC1CCCN(C(=O)c2ccc3c(c2)C(=O)N(CCC2=CCCCC2)C3=O)C1` (configuration not stated), for which the inhibition is 5.37%. For the compound `OC(COc1ccc(F)cc1Cl)CN1CCc2ccccc2C1` (configuration not stated), the inhibition was 3.62%.

As to `COc1cc(OC)cc(C(=O)NC2CCN(C(=O)N3c4ccccc4Sc4ccccc43)CC2)c1`, the inhibition is 9.12%.

Turning to `CCC(C)NC(=O)C1c2ccccc2C(=O)N1Cc1ccccc1` (configuration not stated), the inhibition is -2.59%.

As for `NS(=O)(=O)c1cc(C(=O)OCC(=O)NNC(=O)c2ccccc2)ccc1Cl`, the inhibition was -3.95%. Take `O=C(CCc1[nH]c2ccccc2c1Sc1ccccc1)N(CCO)CCO`: the inhibition was -4.7%. For the compound `O=C(Nc1cccc(F)c1)NC1CCCCCCC1`, the inhibition was 3.94%. As to `Cc1ccc(C(=O)NC2CCCC(C)C2C)cc1S(=O)(=O)N1CCCCC1` (configuration not stated), the inhibition was -3.8%. To `Cc1ccc(S(=O)(=O)N2CCN(C(=O)COC(=O)CNC(=O)c3ccc(C(C)(C)C)cc3)CC2)c(C)c1` belongs 6.64%. On to `COCCNc1nnc(SCC(=O)NNC(=O)c2ccco2)s1`, for which the inhibition is 3.66%. On to `CC(OC(=O)c1ccc(-n2cnnn2)cc1)C(=O)NCc1ccccc1` (configuration not stated), for which the inhibition was -2.55%. As to `COC(=O)c1c(C)oc(C)c1S(=O)(=O)Nc1ccc(C(C)C)cc1`, the inhibition was 8.29%. `O=C(NC(C(=O)NCCN1CCOCC1)C12CC3CC(CC(C3)C1)C2)C1CCCCC1` (configuration not stated): the inhibition was 6.49%. Regarding `CC1C(=O)Nc2ccc(S(=O)(=O)N3CCN(c4ccccc4F)CC3)cc2NC1=O` (configuration not stated), the inhibition was 2.39%. Take `CC(=O)N1CCSc2ccc(S(=O)(=O)N3CCC(C)CC3)cc21`: the inhibition was 2.03%. Consider `O=S1(=O)CCO[C@H]2Cc3ccccc3[C@H]2N1Cc1ccccc1`, for which the inhibition is -48.1%.

In the case of `Cn1c(SCC(=O)NC2CCCCC2)nnc1-c1cc2ccccc2o1`, the inhibition is 1.56%.

In the case of `NC(=O)C[C@@H]1NC(=O)CNC(=O)c2cc([N+](=O)[O-])cc(I)c2NCCC(C(N)=O)NC1=O` (some centres not stated), the inhibition is -3.55%. To `CC1(C)O[C@@H]2[C@H](O1)[C@@H](COS(=O)(=O)O)O[C@H]2n1ccc(=O)[nH]c1=O` belongs -1.01%.

As to `COc1ccccc1CNS(=O)(=O)c1c(C)[nH]c(C)c1C(=O)N1CCCCC1`, the inhibition is -2.57%. Take `Cc1nc(C(=O)N2CCCC(C(=O)c3ccc(Cl)cc3)C2)cs1` (configuration not stated): the inhibition is 0.604%. In the case of `CN(CC1CCCO1)S(=O)(=O)c1ccc(C(=O)Nc2ccc([N+](=O)[O-])cc2)cc1` (configuration not stated), the inhibition was -6.82%. In the case of `CN1CCN(S(=O)(=O)c2ccc(N3CCN(c4ccccc4O)CC3)c([N+](=O)[O-])c2)CC1`, the inhibition was -4.89%. Take `COc1ccc(Br)cc1/C=N/Nc1ccc(S(=O)(=O)Nc2ccccc2C(=O)O)cc1[N+](=O)[O-]`: the inhibition is -2.56%. As to `COc1ccc(S(=O)(=O)Nc2cccc3c2O[C@H](CN(C)S(=O)(=O)c2ccc(OC)cc2)[C@@H](C)CN([C@H](C)CO)C3=O)cc1`, the inhibition is 0.274%. For `COC(=O)c1c(C(=O)OC)c(-c2cccc(C)c2)n2c1CS(=O)C2` (configuration not stated), the inhibition was 4.25%. As for `O=C1C=C(c2cccc(Br)c2)C[C@@H](c2ccc(F)cc2)C1`, the figure is 18.1%. As to `O=C(c1cc2ccccc2s1)N1CCN(c2ccccn2)CC1`, the inhibition is -5.47%. Regarding `CS(=O)(=O)N(CC(=O)N1CCOCC1)c1ccc2c3c(cccc13)CC2`, the inhibition is 2.34%. `COc1c(N2CCN(C(=S)Nc3ccccc3F)C(C)C2)c(F)cc2c(=O)c(C(=O)O)cn(C3CC3)c12` (configuration not stated): the inhibition is 91.3% (active). As for `Nc1nc(Sc2ncccc2[N+](=O)[O-])n[nH]1`, the figure is -8.21%. Take `COc1ccc(NC(=O)CSc2nc(NS(=O)(=O)c3ccc(C)cc3)cc(=O)[nH]2)cc1`: the inhibition is 0.509%. Take `Oc1ccccc1-c1cc(-c2ccc(Cl)cc2)n[nH]1`: the inhibition was -12.8%. `O=C1C(Cl)=C(Oc2ccccc2)C(=O)c2ccccc21`: the inhibition was -14.1%. Turning to `CC(C)(C)c1ccc(/C=C/C(=O)NC2CCS(=O)(=O)C2)cc1` (configuration not stated), the inhibition was 0.013%.

`CCn1c(CC(=O)Nc2ccccc2)nnc1SCC(=O)N1CCOCC1`: the inhibition is -5.24%. In the case of `O=C(O)c1ccccc1OCc1ccccc1Cl`, the inhibition is -2.88%. Consider `CN1CC(=O)N=C1N`, for which the inhibition is -7.3% and -13.2%. Consider `COc1ccc(C(=O)NCc2ccccc2C)cc1S(=O)(=O)NC1CCCC1`, for which the inhibition is -5.16%.

Regarding `Cc1ccc(NC(=O)CN(C)C(=O)c2ccc(Cl)c(S(=O)(=O)NCc3ccco3)c2)cc1`, the inhibition was -9.55%. To `CCSc1sc(CC)cc1C=O` belongs -5.06%. For `CC(=O)Nc1ccc(OCCC[n+]2cccc(C(=O)[O-])c2)cc1`, the inhibition was 0.863%. Regarding `Cn1c(=O)c(C(=O)Nc2ncccn2)c(O)c2ccccc21`, the inhibition is -0.24%. `Cc1ccc(NC(=S)NC(NC(=O)Cc2cccc3ccccc23)C(Cl)(Cl)Cl)cc1` (configuration not stated): the inhibition is -13%. Regarding `Cc1ccc(SCC(=O)c2cc(C)c(OC(=S)N(C)C)c(C)c2)cc1`, the inhibition was 5.72%. Consider `CCC(C)Sc1nc(C)nc2c1c(=O)n(C)c(=O)n2C` (configuration not stated), for which the inhibition was -2.92%.

Turning to `COc1ccc(COCCN2CCN(S(=O)(=O)c3ccccc3)CCC2=O)cc1`, the inhibition is 1.02%.

`Cc1nc2ccc(C(=O)N3CCSCC3)cc2s1`: the inhibition was -5.07%. For the compound `COc1ccccc1N(CCOc1ccccc1)S(=O)(=O)c1ccccc1`, the inhibition is 10%. With `CC(C)[C@H](NC(=O)N1CCn2c1nc1ccccc12)C(=O)NC1CC1`, the inhibition was 3.55%. Turning to `Cc1noc(C)c1COc1cccc(C(=O)Nc2cccnc2)c1`, the inhibition was 11.3%. Consider `O=C(CNC(=O)OCc1ccccc1)NC1CCCCNC1=O` (configuration not stated), for which the inhibition was 10.8%. As for `CCCCNC(=O)c1cn(CC)c2cc(N3CCN(C(=O)c4ccco4)CC3)c(F)cc2c1=O`, the inhibition was -4.43%. Regarding `CC1CCN(C(=S)NC2CC3CCC2C3)CC1` (configuration not stated), the inhibition was -4.26%.

Take `COc1ccc(NC(=O)c2cc([N+](=O)[O-])ccc2NC(=O)CNC2CCCCC2C)c(OC)c1` (configuration not stated): the inhibition is 3.4%.

The record behind these values is PubChem BioAssay AID488895 (Broad Institute, 2010).
